# A selection: hits, their analogues and other compounds. The true share with any hit is near 21%.
# Cycloheximide cs: counter-screen for Shiga toxin inhibitors: cycloheximide protein synthesis inhibition. 300,000 compounds, 12% hits. max response, %. cell reporter, cycloheximide protein synthesis inhibition counterscreen. AID 2314; in the data active means max response mostly above about 13%, no sharp cut-off; inactive means mostly below about 14%; further: read at 38.3 µM for the half of the compounds with a filed dose; 0% is about no effect
# HCV inhibitor: blocks hepatitis C virus; 340,000 compounds, 3.4% hits; Potency, µM (series often up to 41.8 µM), for the others: at the top dose activity change, negative = inhibition, hits mostly inhibitors; Huh7.5.1 HCVcc-Cre infection, luciferase reporter, 44 h; further: potency means the concentration at half of the fitted maximal effect; on the % scale 0 is the no-effect control and ±100 the full control effect
#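 Luciferase read-out (15 sec integration) after a 15 min room-temperature substrate step quantifies HCVcc-Cre infection. Cells, 1,000 per well, had compound added 4 h post-plating, then virus at ~0.5 moi, and were cultured 44 h.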
# Pf growth 48h: inhibits P. falciparum growth in the first generation, 48 h. P. falciparum luciferase growth in erythrocytes, 48 h. Potency, µM (top dose mostly 28.7 µM), inactives show top-dose activity change, negative = inhibition, usual class: inhibitors. 310,000 compounds, 5.9% hits. AID 504832; further: potency means the concentration at half of the fitted maximal effect; on the % scale 0 is the no-effect control and ±100 the full control effect
#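 Firefly luciferase activity from engineered P. falciparum reports growth; inhibitors lower the luminescent signal. Cultures contained 2% hematocrit erythrocytes at 0.1% final parasitemia.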
# Shiga inhibitor: Shiga toxin inhibition | Vero cells, Shiga toxin protein synthesis inhibition reporter | inhibition, % at 38.7 µM | 290,000 compounds, 9.2% hits; in the data active means inhibition mostly above about 28%, no sharp cut-off; inactive means mostly below about 43%; further: 0% is about no effect
# Pf growth 96h: inhibits malaria parasite growth, 96 h; P. falciparum luciferase reporter growth, 96 h; Potency, µM (titrated, usually from 28.7 µM), inactives show at the highest dose activity change, negative = inhibition, hits mostly inhibitors; 320,000 compounds, 6.9% hits; further: potency means the concentration at half of the fitted maximal effect; on the % scale 0 is the no-effect control and ±100 the full control effect
#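 Cell-based qHTS: luciferase-tagged P. falciparum in erythrocytes (2% hematocrit, 0.05% parasitemia final) incubated with compounds for 96 hours, 37 C, 5% CO2; luciferase detection reagent then added and luminescence measured.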
# AMA1 RON2 block: disrupts binding of P. falciparum AMA1 to RON2; AlphaScreen AMA1-biotinylated RON2 peptide binding; Potency, µM (series often up to 58.2 µM), without a hit: at the top dose activity change, negative = inhibition, actives largely listed as inhibitors; 360,000 compounds, 0.2% hits; AID 720542;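 further: potency means the concentration at half of the fitted maximal effect; 0% = vehicle wells and -100% = peptide control; nearly all actives have a fitted effect of over 45% in size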
#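 AMA1 (3D7) with his tag at 25 nM final met compounds first, then biotinylated RON2 peptide at 25 nM; detection used donor plus acceptor beads, 10 µg/mL apiece, read by AlphaScreen after 30 min at room temperature.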
# * marks the source's active call; other numbers are inactive results; i = inactive; ? = inconclusive; nt = no result shown; + = active, no number; [ ] = another dose, or the depositor's remark. Unless noted, the call rests on the fitted dose curve; in most records, active means well fitted curve in the direction sought with a large enough effect; inconclusive means small, poorly fitted or top-dose-only effect, or another doubt; inactive means no such curve, though single readings can be large; an effect the other way counts as inactive or inconclusive.
SMILES,Cycloheximide cs,HCV inhibitor,Pf growth 48h,Shiga inhibitor,Pf growth 96h,AMA1 RON2 block
COCCN=C1NN=C(c2ccc(C)c([N+](=O)[O-])c2)CS1,47*,6%,185%,63*,134%,51%
Cc1cccc(NC(=S)NC(=O)c2ccc(-c3ccccc3)cc2)n1,26*,?,50%,37*,?,86%
Oc1ccc(CNc2ccc(C(F)(F)F)cc2Cl)c2cccnc12,nt,nt,1.7µM*,nt,3.3µM*,nt
CCC(c1nnnn1CCc1ccccc1)N(Cc1ccco1)Cc1cc2cc(C)cc(C)c2[nH]c1=O (centres undefined),-2,10µM*,12µM*,-13,-19%,-11%
Cc1ccc(OCC(=O)NNC(=O)c2ccccc2OCc2c(C)noc2C)cc1,nt,?,0%,nt,0%,94%
CC[C@H]1OC(=O)[C@H](C)[C@@H](O[C@H]2C[C@@](C)(OC)[C@@H](O)[C@H](C)O2)C(C)[C@@H](O[C@@H]2O[C@H](C)C[C@H](N(C)C)[C@@H]2O)[C@](C)(OC)C[C@@H](C)C(=O)[C@H](C)[C@@H](O)[C@]1(C)O (some centres undefined),nt,nt,13µM*,nt,1.3µM*,nt
COc1cccc(C2=NOC(C(=O)NCCN3CCOCC3)C2)c1 (centres undefined),-2,20%,?,18,8.3µM*,4%
Cc1c(C(=O)NC(=S)Nc2ccc(NC(=O)c3cccs3)cc2)oc2ccccc12,-5,-13%,-9%,-15,?,0%
Cc1ccccc1C(=O)N1CC(=O)Nc2ccc(F)cc2C1c1ccccc1 (centres undefined),-2,-11%,?,-11,9%,-5%
CC(=O)c1ccc(NC(=O)c2ccc(NC(=O)CCS(=O)(=O)c3cccs3)cc2)cc1,18*,-16%,73%,192*,216%,4%
O=C(COc1ccccc1)NC1CCCCCCC1,28*,6%,36%,44*,-7%,0%
O=C(Cc1ccccc1)N/N=C/c1cc(Br)cc(Br)c1O,-3,?,?,12,-19%,77%
COc1ccccc1NC(=O)CSc1nc2c(sc3ccccc32)c(=O)n1CCN(C)C,-4,8%,31%,-7,?,33%
Clc1ccc(-n2cnnn2)cc1,-4,5%,11%,-15,?,11%
Cc1cc(C)n2nc(C(=O)Nc3ccc4c(c3)OCO4)cc2n1,34*,-22%,nt,70*,127%,12%
Clc1ccc(-c2nc(Cc3ccccc3)no2)cc1,31*,9%,nt,38,?,19%
Cc1ccc(F)c(S(=O)(=O)NC(=O)C2(C)CCN2C(=O)Cc2ccc(-c3ccccc3)cc2)c1 (centres undefined),nt,nt,nt,nt,nt,-12%
CC(C)(C)n1nnnc1C(c1cc2ccccc2o1)N(CCC#N)Cc1ccccc1 (centres undefined),nt,nt,nt,nt,nt,5%
N#C/C(=C1/C(=O)Nc2ccc(Br)cc21)c1ccccn1,-1,?,11%,-5,2%,-4%
CC(=O)C1=CN(Cc2ccccc2)CCC1=O,nt,-18%,nt,nt,nt,-3%
CCCOP(=O)(OCCC)c1c([N+](=O)[O-])cc(C(F)(F)F)cc1[N+](=O)[O-],-3,-19%,nt,-13,9.3µM*,-4%
C=CCn1c(=NC(=O)C2CC2)sc2cc(NC(C)=O)ccc21,28*,4%,nt,42,1%,5%
CCOC(=O)C1(CCc2ccccc2)CCN(Cc2cccc3c2OCO3)CC1,0,10µM*,?,-5,i,-5%
CCOC(=O)C1C(=O)C(=O)N(Cc2ccccc2)C1C(=O)OCC (centres undefined),nt,10%,nt,nt,nt,-1%
O=C(CSc1nnc(-c2ccccn2)n1Cc1ccco1)Nc1ccc2c(c1)OCO2,1,4%,8%,-28,32%,2%
SMILES,Cycloheximide cs,HCV inhibitor,Pf growth 48h,Shiga inhibitor,Pf growth 96h,AMA1 RON2 block
C=CC[C@@H](CC(=O)NCCO)C(=O)N[C@@H](COC(=O)[C@@H](CC=C)CC(=O)OC(C)(C)C)Cc1c[nH]c2ccccc12,nt,-6%,nt,nt,nt,-2%
COCCNC(=S)N(CCc1c(C)[nH]c2ccc(Cl)cc12)Cc1cccs1,8,7.1µM*,?,-3,?,?
COc1ccc([C@@]2(C(C)C)ON(c3ccccc3C(F)(F)F)C2=O)cc1,nt,?,0.33µM*,nt,0.29µM*,42%
COc1ccc(N2CCN(S(=O)(=O)CCNC(=O)C3CCCCC3)CC2)cc1,-4,8%,8%,6,2%,-13%
COc1cc(OC)c(NC(=O)c2ccccc2F)cc1Cl,4,1%,18%,31,9%,-1%
NNCCc1ccccc1,47*,-3%,?,110*,?,-8%
COc1ccc([C@H]2C[C@H](O)[C@@H](n3cc(COC(=O)c4ccccc4)nn3)CN2CC2CCCCC2)cc1,nt,nt,nt,nt,nt,-16%
Cc1ccc(CN2CCC(C(=O)Nc3ccc(Oc4cccnc4)cc3)CC2)cc1,2,nt,10µM*,-7,-21%,-2%
CN1CCN(c2ccc([N+](=O)[O-])c(Sc3ccccn3)c2)CC1,-2,?,?,14,0.29µM*,-13%
CCOc1ccc(C2C(C(=O)c3ccco3)=C(O)C(=O)N2CCCn2ccnc2)cc1 (centres undefined),33*,-5%,48%,+,nt,11%
O=C1CN(S(=O)(=O)c2cccc(Br)c2)CCN1,nt,4%,nt,nt,nt,2%
COc1ccc(OCc2cc(C(=O)NCc3nc(C)cs3)no2)c(Cl)c1,52*,nt,27%,98*,?,-12%
CC(=O)c1cccn1S(=O)(=O)c1ccccc1,1,5%,nt,-3,13%,-3%
O=C(O)CCCC(=O)N1N=C(c2ccccc2)CC1c1ccc2c(c1)OCO2 (centres undefined),2,2%,?,-5,?,7%
Cc1ccc(NC(=O)CCc2nnc3ccc(N4CCC5(CC4)OCCO5)nn23)cc1F,1,10%,?,-7,47%,6%
CCn1c(CN2CCN(c3ccc(Cl)cc3)CC2)nc2ccccc21,-2,?,12µM*,-2,?,7%
O=C(Nc1ccccc1Oc1cccnc1)C1CCCN(C/C=C/c2ccc(F)cc2)C1 (centres undefined),-3,-21%,?,-8,-3%,-1%
Cc1ccccc1-c1nc(Cc2ccccc2)no1,51*,21%,128%,69*,?,106%
CC[C@H](C)[C@H](NC(=O)[C@H](Cc1ccc(O)cc1)NC(=O)[C@@H](NC(=O)[C@H](CCCN=C(N)N)NC(=O)[C@@H](N)CC(=O)O)C(C)C)C(=O)N[C@@H](Cc1cnc[nH]1)C(=O)N1CCC[C@H]1C(=O)O,-2,nt,nt,-3,nt,nt
OC(c1cccnc1)c1nc(/C=C/c2ccc(C(F)(F)F)cc2)cs1 (centres undefined),nt,nt,nt,nt,nt,8%
O=C(Nc1ccc(F)cc1)C(c1ccccc1)N1CCN(c2cccc(C(F)(F)F)n2)CC1 (centres undefined),nt,nt,nt,nt,nt,-3%
O=c1c2ccccc2nc(/C=C/c2ccccc2O)n1-c1ccccc1O,13,nt,?,23,?,nt
COc1cc(/C=C/C(=O)OCC(=O)Nc2c(C)n(C)n(-c3ccccc3)c2=O)ccc1O,-2,6%,-6%,-12,1%,-4%
O=S(=O)(c1ccc(F)cc1)N1CCN(C(=S)NCCc2ccccc2)CC1,-1,5%,1.9µM*,-14,?,20%
